{"source": "paper PMC7826789", "about": "(International Journal of Molecular Sciences, 2021)", "data": [{"smiles": "COc1cc(C=NNc2ncnc3c2cnn3-c2ccccc2)ccc1O", "note": "[GW513184X]", "values": [{"measurement": "Kinases covered", "setting": "AurkA", "result": "AurkA"}]}, {"smiles": "COc1cc(-c2cncc(-c3cnn(C4CCNCC4)c3)c2)cc(OC)c1OC", "note": "[K05908]", "values": [{"measurement": "Kinases covered", "setting": "BMPR1A", "result": "BMPR1A"}, {"measurement": "Kinases covered", "setting": "BMPR1B", "result": "BMPR1B"}]}, {"smiles": "CC(C)N1CC(=O)N(C)c2cnc(Nc3cccc(S(=O)(=O)CCN4CCOCC4)c3)nc21", "note": "[BI00009348]", "values": [{"measurement": "Kinases covered", "setting": "BMPR2", "result": "BMPR2"}]}, {"smiles": "C=CC(=O)Nc1cc(-n2c(=O)ccc3cnc4ccc(-c5ccc(NS(C)(=O)=O)cc5)cc4c32)ccc1C", "note": "[BMX-IN-1]", "values": [{"measurement": "Kinases covered", "setting": "BMX", "result": "BMX"}]}, {"smiles": "COc1ccc2[nH]c3c4[nH]c5ccc(OC)cc5c4c4c(c3c2c1)C(=O)NC4=O", "note": "[GW296115X]", "values": [{"measurement": "Kinases covered", "setting": "BRSK1", "result": "BRSK1"}, {"measurement": "Kinases covered", "setting": "BRSK2", "result": "BRSK2"}]}]}
